# PPARg SRC1 recr: PPARgamma agonists recruiting SRC-1 coactivator, primary screen, biochemical | Peroxisome proliferator-activated receptor gamma (Homo sapiens), P37231 | PPARgamma-SRC-1 coactivator recruitment biochemical assay | actives 0.41% (n = 200,000) | activation, % at 8 µM; in the data active = activation above about 19%;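 also: 0% = DMSO and 100% = reference agonist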
# Target sequence (P37231 whole entry, looked up): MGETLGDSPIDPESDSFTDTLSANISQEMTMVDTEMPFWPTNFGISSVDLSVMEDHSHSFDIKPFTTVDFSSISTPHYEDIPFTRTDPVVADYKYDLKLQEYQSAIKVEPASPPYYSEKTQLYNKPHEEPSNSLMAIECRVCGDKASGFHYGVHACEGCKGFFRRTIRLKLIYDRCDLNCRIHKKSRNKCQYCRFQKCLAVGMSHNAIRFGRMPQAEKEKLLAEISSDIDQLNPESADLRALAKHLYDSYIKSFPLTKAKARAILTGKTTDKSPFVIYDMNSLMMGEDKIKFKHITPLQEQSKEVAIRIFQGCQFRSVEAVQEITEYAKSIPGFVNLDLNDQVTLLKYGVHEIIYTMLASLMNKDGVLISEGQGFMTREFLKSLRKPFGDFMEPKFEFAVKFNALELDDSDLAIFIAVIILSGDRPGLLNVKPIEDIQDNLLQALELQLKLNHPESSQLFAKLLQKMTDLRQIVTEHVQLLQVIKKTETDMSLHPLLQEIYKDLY
# TR-FRET SRC-2 ct: TR-FRET signal artefacts, primary screen, artefact control for PPARgamma SRC-2 agonist project, biochemical; TR-FRET artefact counter-screen; hits give high values; TR-FRET ratio at 8 µM; actives 0.4% (n = 200,000); AID 1049, 2008
# PPARg SRC-3 ag: PPARgamma agonists recruiting SRC-3 coactivator, primary screen, biochemical. biochemical PPARgamma/SRC-3 coactivator recruitment assay. activation, % at 8 µM. actives 0.26% (n = 200,000). AID 731, 2007; in the data active = activation above about 23%;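 also: 0% = DMSO and 100% = reference agonist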
# SRC1 TRFRET art: TR-FRET detection interference compounds, primary screen, artefact control for PPARgamma SRC-1 recruitment agonists, biochemical, TR-FRET emission ratio; TR-FRET detection artefact counter-screen; hits give high values; TR-FRET ratio at 8 µM; actives 0.34% (n = 99,000); AID 1051, 2008; in the data active = TR-FRET ratio above about 2300
# PPARg SRC2 recr: agonists of PPARg-SRC-2 recruitment, primary screen, biochemical, HTS; actives 0.34% (n = 200,000); Peroxisome proliferator-activated receptor gamma (Homo sapiens), P37231; activation, % at 8 µM; AID 1032, 2008; PPARgamma LBD-SRC-2 recruitment; in the data active = activation above about 22%;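 also: 0% = vehicle and 100% = reference agonist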
# SRC3 TRFRET art: TR-FRET detection interference compounds, artefact control for PPARgamma SRC-3 recruitment agonists, biochemical, TR-FRET ratio. TR-FRET artefact counter-screen, PPARgamma/SRC-3 format; hits give high values. TR-FRET ratio at 8 µM. actives 0.39% (n = 99,000)
# The depositor's hits bear a star; / = no result given. Shown are actives, neighbours in structure and some others; about 0.9% of the full set was active somewhere. Rule as the data show it, unless noted: active = TR-FRET ratio above about 2000; inactive = the rest.
SMILES,PPARg SRC1 recr,TR-FRET SRC-2 ct,PPARg SRC-3 ag,SRC1 TRFRET art,PPARg SRC2 recr,SRC3 TRFRET art
O=Nc1c(O)[nH]c2ccc(F)cc12,3,1591,7,1901,5,1717
O=C(CCn1cnnn1)Nc1ccccc1,7,1556,-1,1630,0,1590
O=[N+]([O-])c1ccc2ccn(C3OCC(O)C(O)C3O)c2c1 (stereo not given),-9,1507,-2,1584,-4,1515
CCS(=O)(=O)N1CCN(C2CCC(c3ccccc3)CC2)CC1 (stereo not given),20*,1733,3,/,2,/
O=C(Nc1n[nH]c(C(F)(F)F)n1)C1CC1,-1,1680,-3,1739,3,1544
CC(C)c1ccccc1-n1c(SCC(=O)c2ccc3c(c2)NC(=O)CO3)nc2ccccc2c1=O,0,2160*,11,2916*,-1,2760*
Cc1cc(NC(=O)CSc2ccc(-c3nc4cc(C)c(C)cc4[nH]3)cn2)no1,2,1545,-16,/,-9,/
Cc1ncoc1C(=O)N1CCCC(C(=O)c2ccc(C(F)(F)F)cc2)C1 (stereo not given),4,1703,-5,1691,5,1603
COc1ccc2sc3c(=O)[nH]c4ccccc4c3c2c1,145*,1611,8,/,1,/
CC(C)(C)c1ccccc1NC(=O)c1c(O)c2cccc3c2n(c1=O)CC3,-8,1499,-1,1835,1,2335*
COc1ccc(S(=O)(=O)N2CCN(C3Cc4ccccc4C3)CC2)cc1,-6,1352,6,1748,-1,2079*
CCOc1ccc(NC(=S)Nc2ccccc2C2(C)CC2)cc1,3,1596,0,1845,2,1865
COc1ccc(/C(O)=C2\C(=O)C(=O)N(c3cc(C)on3)C2c2ccc(OC)c(OC)c2)cc1OC (stereo not given),8,1427,-4,/,6,/
Cc1ccc(S(=O)(=O)N(CC(=O)Nc2ccccc2C(=O)O)c2ccccc2)cc1,2,1456,2,1585,-7,1680
O=C(CCCCCn1c(=S)[nH]c2ccc(N3CCOCC3)cc2c1=O)NCCc1ccccc1,-3,1485,4,1893,0,1541
CCOC(=O)c1oc2ccc(S(=O)(=O)N3CCC(C)CC3)cc2c1C,46*,1625,15,/,-1,/
O=C(CCc1ccccc1)NC(=S)NCc1ccco1,5,1588,-2,2019,5,1646
Cc1cc2cc(CNC(=O)Nc3ccc(Cl)c(Cl)c3)ccc2n1C,7,1781,8,2614*,10,1886
COc1cccc(NC(=S)/C(=C(\[O-])c2ccc(OC(F)F)cc2)[n+]2ccccc2)c1,5,1987*,1,1864,5,1727
O=C(c1ccccc1-c1ncc[nH]1)N1CCc2c([nH]c3ccccc23)C1c1ccccn1 (stereo not given),5,1397,0,1420,0,1452
O=C(C1CCN(S(=O)(=O)N2CCCCC2)CC1)N1CCCCC1,3,1571,-2,1708,5,1591
Cc1cccc(Nc2nnc(SCC(=O)c3ccc(Br)s3)s2)c1C,13,1770,7,2122,16,2057*
Cc1nn(-c2ccccn2)c2c1-c1nc(N3CCOCC3)ncc1CC2,22*,1572,-6,/,1,/
CCOC(=O)c1c(NC(=O)Cc2cccs2)sc(C(=O)NC2CCCC2)c1C,1,1550,35*,/,2,/
CCc1nn(CC(=O)NCCCN(CC)Cc2ccccc2)c(=O)c2cc3sccc3n12,-4,2044*,-6,/,3,/
SMILES,PPARg SRC1 recr,TR-FRET SRC-2 ct,PPARg SRC-3 ag,SRC1 TRFRET art,PPARg SRC2 recr,SRC3 TRFRET art
CCNC(=O)n1cc(-n2cncn2)c(-c2ccccc2)n1,5,1535,-2,1617,-1,1596
N#CC(=C1N=c2ccccc2=N1)c1c(O)[nH]c2ccccc12,0,1518,0,/,4,/
COc1ccc(OCC(=O)Nc2cccc3cccnc23)cc1,2,1763,8,2429*,11,1536
CCc1nc2ccc(C(=O)Nc3nnc(C)s3)cc2nc1CC,478*,1452,2,6131*,-3,1708
COc1cccc(NC(=S)NCc2ccc3c(c2)cc(C)n3C)c1,3,1922,0,2579*,-1,2011
Cc1ccccc1Nc1scc(-c2ccc(Cl)cc2)[n+]1-c1ccccc1C,5,2007*,9,2015,9,1661
CCc1ccc(N(C(=O)c2csnn2)C(C(=O)NC(C)(C)C)c2cccnc2)cc1 (stereo not given),0,2266*,-2,1763,23*,1691
CC(C(=O)O)n1cc(Cl)cn1 (stereo not given),-1,1683,4,1868,-1,1533
COC(=O)c1ccc(C(=O)OC)c(NC(=O)c2cc3ccccc3o2)c1,24*,1501,-4,/,4,/
O=C(NCc1ccco1)c1cc(-c2ccncc2)nc2ccccc12,1,1597,2,/,0,/
CCCC(C(=O)NC1=NCCS1)c1ccccc1 (stereo not given),6,1588,0,1670,9,1695
COc1ccc(C2CC(c3cccs3)=NN2C(=O)COC(=O)C2CCCCC2)cc1OC (stereo not given),3,1638,6,2074,9,1612
Cc1ccccc1OCC(=O)Nc1sc(C(=O)Nc2cccc(C)c2C)c(C)c1C#N,24*,1740,5,/,5,/
CCOC(=O)CC(=O)CSc1nc(-c2ccccc2)cc(-c2ccccc2)c1C#N,10,2021*,8,2069,12,2399*
CON(C)S(=O)(=O)c1ccc2c(c1)N(Cc1ccc(C)cc1)C(=O)C1CCCN21 (stereo not given),1,1753,6,2187,5,2052*
CN1/C(=C\C(=S)Nc2ccccc2)C(C)(C)c2ccccc21,8,1974*,2,1780,-1,1715
COc1ccccc1CN1C[C@@H]2C[C@@H](c3cccc(C)c3)N3CCC[C@@]23C1=O,12,1664,3,2064,9,1697
CCn1cc(C(=O)Nc2sc(C)c(C)c2C(=O)OC)cn1,2,1709,-2,1673,4,1413
Cc1ccc2nc(-c3cccc(NC(=O)c4ccc5c(c4)OCCO5)c3)oc2c1,-10,1507,-10,/,-2,/
COc1ccccc1CN(C)C(=O)c1ccc2c(c1)NC(=O)CS2,-4,1488,48*,/,8,/
CCCCSc1nc(C)nc2c1c(=O)n(C)c(=O)n2C,2,1678,-1,/,10,/
CSc1nc2ccc3nc(NC(=O)c4ccc(Cl)s4)sc3c2s1,13,1620,3,/,-1,/
